Design in all cases: scale not given: direction of the effect not stated beside the values
Test [1] concerns the target Protein translocase subunit SecA (Escherichia coli (strain K12)) (UniProt P10408). Put plainly: Assay to Identify E. coli SecA ATPase Inhibitors. In kind it is functional. To be noted: 30 µM.
Test [2] has as its target T1, Ubiquitin-activating enzyme e1, putative (Leishmania donovani (strain BPK282A1)) (UniProt E9BSI1).
T1 sequence (whole entry): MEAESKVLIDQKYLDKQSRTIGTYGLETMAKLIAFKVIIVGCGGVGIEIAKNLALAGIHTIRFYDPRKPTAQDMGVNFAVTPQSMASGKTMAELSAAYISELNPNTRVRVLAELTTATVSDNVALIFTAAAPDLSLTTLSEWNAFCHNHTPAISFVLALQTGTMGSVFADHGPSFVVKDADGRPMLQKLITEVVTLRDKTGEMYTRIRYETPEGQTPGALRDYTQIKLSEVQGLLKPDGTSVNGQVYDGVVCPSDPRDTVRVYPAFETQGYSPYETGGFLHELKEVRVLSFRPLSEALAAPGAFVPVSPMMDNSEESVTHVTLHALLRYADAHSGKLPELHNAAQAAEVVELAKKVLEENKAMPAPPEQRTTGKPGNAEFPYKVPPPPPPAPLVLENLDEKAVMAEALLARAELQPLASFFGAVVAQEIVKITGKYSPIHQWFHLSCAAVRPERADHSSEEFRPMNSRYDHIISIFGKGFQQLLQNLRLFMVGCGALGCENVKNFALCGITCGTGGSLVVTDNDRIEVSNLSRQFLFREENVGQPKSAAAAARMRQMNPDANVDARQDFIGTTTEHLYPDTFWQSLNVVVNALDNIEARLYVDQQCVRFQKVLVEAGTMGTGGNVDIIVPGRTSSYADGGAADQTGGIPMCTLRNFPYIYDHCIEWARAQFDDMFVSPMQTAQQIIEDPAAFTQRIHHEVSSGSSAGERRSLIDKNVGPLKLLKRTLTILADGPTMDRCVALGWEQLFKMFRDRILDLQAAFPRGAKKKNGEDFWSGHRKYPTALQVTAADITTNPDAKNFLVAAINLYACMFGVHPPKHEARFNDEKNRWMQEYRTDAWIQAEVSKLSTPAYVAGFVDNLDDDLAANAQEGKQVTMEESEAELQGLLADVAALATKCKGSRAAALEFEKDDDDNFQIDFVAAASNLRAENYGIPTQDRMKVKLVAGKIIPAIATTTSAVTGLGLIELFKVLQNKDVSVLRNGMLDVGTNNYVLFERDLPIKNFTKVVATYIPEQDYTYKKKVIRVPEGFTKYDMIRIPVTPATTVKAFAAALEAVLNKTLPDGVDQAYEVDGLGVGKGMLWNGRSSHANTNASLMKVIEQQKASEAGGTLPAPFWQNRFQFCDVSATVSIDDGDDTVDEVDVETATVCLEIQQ
Put plainly: Leishmania donovani Ubiquitin Activating Enzyme (LdE1). In kind it is functional. The note with it: 30 µM.

Test [3] has as its target AMP-activated protein kinase, AMPK (Homo sapiens) (UniProt P54646+O43741+P54619+Q9UGJ0+Q9Y478+Q13131+Q9UGI9). Kind of test: AMP-dependent Kinase enzyme assay. An in vitro enzyme assay that detects ADP turnover that is directly proportional to AMPK activity. This uses naive AMPK that is activated during the assay with MK-8722. In kind it is functional. To be noted: 30 µM.

For test [4], the target named is Sialic acid-binding Ig-like lectin 9 (Homo sapiens) (UniProt Q9Y336). Put plainly: Hs-Siglec9 ALPHAscreen SOP 20170721. The note with it: 10 µM. (In Alpha technology, singlet oxygen from a donor bead excites a nearby acceptor bead.)
Chain of Sialic acid-binding Ig-like lectin 9 (Homo sapiens) (Q9Y336 whole entry): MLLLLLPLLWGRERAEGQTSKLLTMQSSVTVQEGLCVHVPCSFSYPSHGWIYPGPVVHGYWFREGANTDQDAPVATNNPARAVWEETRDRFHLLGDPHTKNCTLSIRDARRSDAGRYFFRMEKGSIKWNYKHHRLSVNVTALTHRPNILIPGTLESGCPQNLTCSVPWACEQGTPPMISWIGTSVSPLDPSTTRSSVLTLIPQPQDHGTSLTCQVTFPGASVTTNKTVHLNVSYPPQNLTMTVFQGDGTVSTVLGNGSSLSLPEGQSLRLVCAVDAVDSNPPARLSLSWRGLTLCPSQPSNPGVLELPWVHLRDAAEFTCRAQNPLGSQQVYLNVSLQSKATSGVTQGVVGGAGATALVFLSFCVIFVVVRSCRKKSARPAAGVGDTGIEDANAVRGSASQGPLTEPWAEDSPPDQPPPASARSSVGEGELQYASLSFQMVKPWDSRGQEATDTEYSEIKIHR
For the next test, the system named is Trypanosoma cruzi. Put plainly: Trypanosoma cruzi phosphomannomutase and mannose-1-phosphate guanylyltransferase assay. In kind it is functional. The note with it: 10 µM.
Test [5] has as its target T2, Arginase-2, mitochondrial (Homo sapiens) (UniProt P78540).
T2 sequence (whole entry): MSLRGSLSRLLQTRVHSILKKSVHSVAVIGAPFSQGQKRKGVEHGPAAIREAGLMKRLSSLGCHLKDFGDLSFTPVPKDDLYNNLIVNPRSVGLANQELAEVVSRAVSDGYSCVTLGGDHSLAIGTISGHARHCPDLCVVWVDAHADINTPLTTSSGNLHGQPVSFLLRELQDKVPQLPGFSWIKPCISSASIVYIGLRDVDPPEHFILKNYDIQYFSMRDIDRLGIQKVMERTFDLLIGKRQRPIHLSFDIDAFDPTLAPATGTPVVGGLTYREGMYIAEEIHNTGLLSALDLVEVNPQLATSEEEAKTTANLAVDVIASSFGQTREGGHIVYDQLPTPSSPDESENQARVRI
Put plainly: in vitro enzyme assay to detect the production of urea directly proportional to the activity of Arginase II. Also: in the data most compounds retested in dose-response had high values. In kind it is functional. The note with it: 33.3 µM.

Test [6] concerns the target T3, Proteasome subunit beta (Trypanosoma cruzi) (UniProt O96673).
T3 sequence (whole entry): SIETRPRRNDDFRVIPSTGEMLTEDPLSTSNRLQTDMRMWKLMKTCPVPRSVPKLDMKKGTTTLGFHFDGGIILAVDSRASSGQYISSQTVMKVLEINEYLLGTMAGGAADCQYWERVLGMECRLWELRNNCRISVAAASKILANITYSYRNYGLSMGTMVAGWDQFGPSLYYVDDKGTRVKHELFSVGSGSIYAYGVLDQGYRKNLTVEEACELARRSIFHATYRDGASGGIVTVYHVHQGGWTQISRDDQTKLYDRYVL
Put plainly: Trypanosoma cruzi proteasome chymotrypsin-like activity (TcProtChymo) assay. Also: in the data most compounds retested in dose-response had high values. In kind it is functional. The note with it: 9.37 µM.

For the next test, the species on record is Homo sapiens. Put plainly: To identify inhibition of the IFN signalling (Jak-Stat) pathway via expression of an eGFP reporter gene under the control of an IFN-stimulated response element (ISRE) containing MxA promoter. In kind it is functional. To be noted: 30 µM. On the technique in general: A reporter such as luciferase makes a cellular process visible.

Test [7] concerns the target T4, Tyrosyl-tRNA synthetase, putative (Trypanosoma cruzi (strain CL Brener)) (UniProt Q4DSP6).
T4 sequence (whole entry): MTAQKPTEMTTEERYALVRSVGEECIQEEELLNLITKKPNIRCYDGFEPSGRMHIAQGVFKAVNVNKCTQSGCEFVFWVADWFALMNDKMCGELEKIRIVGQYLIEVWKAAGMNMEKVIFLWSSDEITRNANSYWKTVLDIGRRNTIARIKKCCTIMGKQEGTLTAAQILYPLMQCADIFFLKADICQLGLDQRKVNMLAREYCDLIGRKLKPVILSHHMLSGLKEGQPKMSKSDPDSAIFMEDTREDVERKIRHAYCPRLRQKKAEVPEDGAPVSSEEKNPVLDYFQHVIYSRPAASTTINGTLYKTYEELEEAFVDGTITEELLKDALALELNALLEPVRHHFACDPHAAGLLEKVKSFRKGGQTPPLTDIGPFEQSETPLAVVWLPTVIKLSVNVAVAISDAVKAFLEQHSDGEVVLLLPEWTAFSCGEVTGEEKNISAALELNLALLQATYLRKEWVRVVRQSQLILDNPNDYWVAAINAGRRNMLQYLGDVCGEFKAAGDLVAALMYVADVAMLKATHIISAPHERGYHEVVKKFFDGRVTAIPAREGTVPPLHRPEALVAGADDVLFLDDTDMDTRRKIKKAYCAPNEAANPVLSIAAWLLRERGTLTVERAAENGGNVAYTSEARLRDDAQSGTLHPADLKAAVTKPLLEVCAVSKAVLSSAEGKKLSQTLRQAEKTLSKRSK
Put plainly: Trypanosoma cruzi tyrosyl tRNA synthetase (TcYRS) _High Tyrosine SOP. Also: in the data most compounds retested in dose-response had high values. In kind it is functional. The note with it: 30 µM.

For test [8], the target named is T4, Tyrosyl-tRNA synthetase, putative (Trypanosoma cruzi (strain CL Brener)). Kind of test: Trypanosoma cruzi tyrosyl tRNA synthetase (TcYRS) SOP. In kind it is functional. The note with it: 30 µM.
The target of test [9] is Chromo domain-containing protein 1 (Saccharomyces cerevisiae (strain ATCC 204508 / S288c) (Baker's yeast)) (UniProt P32657). Put plainly: ScCHD-1 Enzyme Inhibition Assay. Also: in the data most compounds retested in dose-response had high values. In kind it is functional. The note with it: 30 µM.
Chain of Chromo domain-containing protein 1 (Saccharomyces cerevisiae (strain ATCC 204508 / S288c) (Baker's yeast)) (P32657 whole entry, the tested form may be a part): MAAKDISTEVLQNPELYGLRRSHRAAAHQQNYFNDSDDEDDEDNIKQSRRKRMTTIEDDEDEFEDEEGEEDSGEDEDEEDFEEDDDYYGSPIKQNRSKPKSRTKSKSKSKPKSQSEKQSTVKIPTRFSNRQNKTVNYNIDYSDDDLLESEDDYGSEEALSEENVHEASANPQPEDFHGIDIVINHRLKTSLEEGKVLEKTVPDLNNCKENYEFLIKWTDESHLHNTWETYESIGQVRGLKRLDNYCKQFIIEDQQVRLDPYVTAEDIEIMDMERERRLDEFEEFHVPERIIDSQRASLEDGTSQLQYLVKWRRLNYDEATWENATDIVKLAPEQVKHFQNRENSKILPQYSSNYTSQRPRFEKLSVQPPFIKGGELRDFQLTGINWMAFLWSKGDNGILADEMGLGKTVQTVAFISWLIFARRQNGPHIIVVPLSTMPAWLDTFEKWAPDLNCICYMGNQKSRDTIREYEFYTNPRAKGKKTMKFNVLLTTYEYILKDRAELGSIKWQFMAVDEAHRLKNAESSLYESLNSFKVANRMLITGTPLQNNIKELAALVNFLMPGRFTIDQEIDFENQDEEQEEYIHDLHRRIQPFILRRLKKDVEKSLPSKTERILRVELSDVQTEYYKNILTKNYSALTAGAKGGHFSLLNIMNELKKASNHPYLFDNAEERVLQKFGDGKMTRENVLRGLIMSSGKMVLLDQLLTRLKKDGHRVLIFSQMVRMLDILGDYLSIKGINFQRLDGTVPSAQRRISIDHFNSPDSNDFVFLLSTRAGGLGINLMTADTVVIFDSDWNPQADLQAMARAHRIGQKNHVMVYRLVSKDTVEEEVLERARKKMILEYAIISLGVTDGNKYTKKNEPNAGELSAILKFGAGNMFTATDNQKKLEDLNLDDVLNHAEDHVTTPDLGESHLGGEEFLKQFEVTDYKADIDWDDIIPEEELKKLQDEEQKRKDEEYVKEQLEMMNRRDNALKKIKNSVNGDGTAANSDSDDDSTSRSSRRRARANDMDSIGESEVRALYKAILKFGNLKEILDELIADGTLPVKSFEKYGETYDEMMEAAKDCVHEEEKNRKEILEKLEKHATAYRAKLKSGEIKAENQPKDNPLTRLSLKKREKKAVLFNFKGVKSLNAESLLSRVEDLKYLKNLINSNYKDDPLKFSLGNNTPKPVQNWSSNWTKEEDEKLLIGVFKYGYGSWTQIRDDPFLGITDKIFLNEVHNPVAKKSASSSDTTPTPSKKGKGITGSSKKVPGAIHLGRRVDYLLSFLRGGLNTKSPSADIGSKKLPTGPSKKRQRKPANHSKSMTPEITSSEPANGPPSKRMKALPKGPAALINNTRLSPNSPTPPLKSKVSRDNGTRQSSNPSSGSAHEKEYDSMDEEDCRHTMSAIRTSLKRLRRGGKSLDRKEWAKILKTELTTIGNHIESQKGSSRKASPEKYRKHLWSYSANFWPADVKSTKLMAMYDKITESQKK

The values below come from ChEMBL document CHEMBL3988442, “University of Dundee, Small-Polar-MMV Screening Library” (2021).

Molecules are shown by their SMILES. For some of these results: Measured potencies and affinities stand elsewhere.

Chain of Protein translocase subunit SecA (Escherichia coli (strain K12)) (P10408 whole entry): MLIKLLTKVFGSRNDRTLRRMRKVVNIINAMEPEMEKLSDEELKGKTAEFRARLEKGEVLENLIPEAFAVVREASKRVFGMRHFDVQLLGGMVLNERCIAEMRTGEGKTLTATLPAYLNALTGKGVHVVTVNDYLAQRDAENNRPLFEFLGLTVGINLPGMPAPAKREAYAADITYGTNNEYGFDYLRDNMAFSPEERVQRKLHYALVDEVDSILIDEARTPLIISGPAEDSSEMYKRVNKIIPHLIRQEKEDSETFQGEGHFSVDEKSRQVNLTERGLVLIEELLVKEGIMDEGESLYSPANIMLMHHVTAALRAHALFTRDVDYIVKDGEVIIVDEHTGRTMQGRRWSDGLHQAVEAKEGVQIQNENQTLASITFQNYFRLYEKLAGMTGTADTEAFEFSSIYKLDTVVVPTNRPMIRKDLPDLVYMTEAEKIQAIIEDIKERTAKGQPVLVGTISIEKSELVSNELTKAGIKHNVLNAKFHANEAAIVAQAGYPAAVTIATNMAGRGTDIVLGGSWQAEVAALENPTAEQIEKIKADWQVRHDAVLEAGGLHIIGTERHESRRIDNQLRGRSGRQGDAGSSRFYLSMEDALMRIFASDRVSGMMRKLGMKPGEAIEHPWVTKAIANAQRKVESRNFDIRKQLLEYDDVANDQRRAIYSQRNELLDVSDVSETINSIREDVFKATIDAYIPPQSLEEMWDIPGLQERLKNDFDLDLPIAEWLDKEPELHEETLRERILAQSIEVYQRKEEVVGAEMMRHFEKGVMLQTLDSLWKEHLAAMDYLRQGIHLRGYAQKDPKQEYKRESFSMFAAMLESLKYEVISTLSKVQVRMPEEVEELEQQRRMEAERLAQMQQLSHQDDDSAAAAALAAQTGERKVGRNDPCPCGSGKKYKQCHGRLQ

As to `COCc1n[nH]/c(=N/C(=O)COc2cnc(C)cc2O)s1`, the Percent Effect in test [1] was -1.58%; in test [2], -5.26%; in test [3], 2.8%; in [4], 1.24%; with Trypanosoma cruzi, -6.33%; in test [5], -1.18%. Besides, the Percent Effect was 9.3% in test [6]; -1.08% in the test listed under Homo sapiens; 3.19% in [7]; 5.2% in [8]; -4.33% in [9].
In the case of `CN(C)C(C(=O)N1CCC(N2CCSCC2)CC1)c1ccccc1F` (stereo not drawn), the Percent Effect was -0.819% in [1]; 12.5% in test [2]; -3.64% in [3]; 4.95% in test [4]; 1.46% in the test on Trypanosoma cruzi; 22.5% in test [5]. The Percent Effect in [6] is 20.7%; in the test listed under Homo sapiens it was -4.19%; in test [7], 10.5%; in test [8], 20.5%; in test [9], -1.59%.
In the case of `CCc1nccn1C1CCCN(C(=O)c2ccc(C(=O)NC)nc2)C1` (stereo not drawn), the Percent Effect in [1] is 1.89%; in test [2], -2.6%; in test [3], 1.32%; in [4] it was 2.31%; with Trypanosoma cruzi it was -2.81%; in [5] it was 4.63%. Moreover, the Percent Effect in test [6] is 1.86%; in the test filed under Homo sapiens, 18.1%; in test [7], 1.94%; in test [8] it was 0%; in test [9] it was -4.59%.
In the case of `O=C(c1ccc[nH]1)N1CCc2c(COCC3CC3)cncc2C1`, the Percent Effect in test [1] was 0.487%; in test [2], 13.5%; in [3], 0.508%; in test [4] it was -7.71%; with Trypanosoma cruzi, -4.99%; in test [5] it was 0.955%. Besides, the Percent Effect in [6] amounted to 29.1%; in the test filed under Homo sapiens, 0.5%; in test [7], 3.24%; in [8], 12.8%; in [9], 0.2%.
Turning to `CCn1nnc2c1C(COC)CN(C(=O)Cc1cccs1)C2` (stereo not drawn), the Percent Effect in test [1] is -0.417%; in [2] it was 5.41%; in [3], -1.12%; in test [4], -5.98%; with Trypanosoma cruzi, -2.93%; in [5], -2.5%. The Percent Effect was 17.8% in [6]; -0.944% in the test listed under Homo sapiens; 6.93% in test [7]; 8.54% in [8]; 5.86% in test [9].
`COc1ccc2c(c1)CCN(CCC(=O)O)CC2`: the Percent Effect was 0.2% in test [1]; 16.2% in test [2]; -5.1% in test [3]; 15.3% in test [4]; 1.74% with Trypanosoma cruzi; 1.91% in test [5]. Also, the Percent Effect was 13.6% in test [6]; 6.58% in the test listed under Homo sapiens; 5.82% in test [7]; 17.1% in test [8]; -1.92% in [9].
Regarding `O=S(=O)(NCC1CCOc2ccccc2C1)N1CCOCC1` (stereo not drawn), the Percent Effect was -5.96% in [1]; 15.6% in test [2]; 1.72% in test [3]; 13.8% in test [4]; 3.83% in the test on Trypanosoma cruzi; -1.38% in test [5]. For the same compound, the Percent Effect in test [6] was found to be 11.8%; in the test listed under Homo sapiens, 6.21%; in test [7], 3.23%; in test [8], 13.6%; in test [9], 1.35%.
As to `Cn1nnc2c1C(COCc1ccccn1)CN(C(=O)c1cccs1)C2` (stereo not drawn), the Percent Effect in test [1] is 3.29%; in [2], 16.4%; in test [3], -9.82%; in test [4], 5.59%; with Trypanosoma cruzi, 1.59%; in test [5] it was -7.19%. Moreover, the Percent Effect in [6] is 13.6%; in the test listed under Homo sapiens, 36.4%; in test [7], 6.25%; in test [8] it was 23.5%; in test [9], -1.99%.
